Screening results deposited in PubChem BioAssay by National Center for Advancing Translational Sciences (NCATS).
uPA generation – cell surface uPA generation inhibition; AID 540303; hit rate 0.31% among 330,000; Potency, µM (highest dose often 38.3 µM), for the others: at the highest dose activity change, negative = inhibition, most hits filed as inhibitors; cell surface uPA generation assay, qHTS; active = well fitted inhibition curve with a large enough effect; inconclusive = small, poorly fitted or top-dose-only effect; inactive = no such curve, though single readings can be large or run the other way; tested in mouse RAW 264.7 cells; note: potency is the fitted concentration of half-maximal effect; % is set by controls: 0 for no effect and ±100 for the full control effect; nearly all actives have a fitted effect of over 55% in size
TSHR antagonist – blocks TSH signaling through the human TSH receptor. activity change, negative = inhibition, % at 11.5 µM. hit rate 0.2% among 330,000. TSHR-expressing cells, TSH-stimulated cAMP HTRF, 2 h; stronger effect = lower value;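 active = activity change below a set negative limit, meaning inhibition stronger than a set level, cut at about -70% in these data; inconclusive = activity change between two set negative limits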; note: % is set by controls: 0 for no effect and ±100 for the full control effect
Target sequence (P16473 whole entry, looked up): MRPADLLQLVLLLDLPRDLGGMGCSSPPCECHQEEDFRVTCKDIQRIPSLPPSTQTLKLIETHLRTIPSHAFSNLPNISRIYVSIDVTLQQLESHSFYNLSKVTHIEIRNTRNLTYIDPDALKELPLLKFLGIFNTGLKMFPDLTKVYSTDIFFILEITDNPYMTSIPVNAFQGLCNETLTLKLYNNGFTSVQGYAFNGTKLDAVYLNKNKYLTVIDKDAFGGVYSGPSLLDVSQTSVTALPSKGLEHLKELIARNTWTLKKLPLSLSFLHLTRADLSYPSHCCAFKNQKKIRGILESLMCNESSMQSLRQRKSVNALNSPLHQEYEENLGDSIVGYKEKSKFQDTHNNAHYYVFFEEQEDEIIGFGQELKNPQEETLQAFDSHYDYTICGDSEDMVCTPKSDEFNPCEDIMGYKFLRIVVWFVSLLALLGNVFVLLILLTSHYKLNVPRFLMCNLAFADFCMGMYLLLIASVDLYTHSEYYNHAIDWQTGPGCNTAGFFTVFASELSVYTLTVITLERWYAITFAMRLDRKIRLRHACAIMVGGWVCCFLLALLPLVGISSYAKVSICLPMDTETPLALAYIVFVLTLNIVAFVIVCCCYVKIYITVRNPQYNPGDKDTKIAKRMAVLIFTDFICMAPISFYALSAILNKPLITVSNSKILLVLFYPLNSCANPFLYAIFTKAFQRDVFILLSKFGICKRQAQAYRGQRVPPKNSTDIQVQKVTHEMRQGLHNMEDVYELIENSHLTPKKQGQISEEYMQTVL
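Cell-based HTRF cAMP assay; TSHR cells + compound, TSH EC80 (4nM final), 2 h, 37 deg C. Lysis with anti-cAMP cryptate and cAMP-d2, 30 min RT, read 665/620 nm.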
CCT chaperon mod – changes cytosolic chaperonin activity. hit rate 0.3% among 360,000. purified chaperonin ATPase assay, HTRF ADP detection, 30 min. activity change, % (concentration not given with the values), hits read low; in the data active = activity change below about -30%; note: % is set by controls: 0 for no effect and ±100 for the full control effect
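Enzyme 40 or 20 nM (batch-dependent) in Tris pH 7.4/KCl/MgCl2/DTT; cpd 76 uM single point; ATP 10 uM; 30 min 37 °C; Transcreener ADP HTRF detection, 30 min RT; ratio 665/615.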
gsp agonist – activates gsp, the McCune-Albright syndrome mutation | gsp mutant cells, cAMP HTRF, 30 min | Potency, µM (top dose mostly 76.9 µM), inactives show at the top dose activation (cAMP increase), hits mostly activators | hit rate 0.13% among 340,000 | AID 624287; active = well fitted activation curve with a large enough effect; inconclusive = small, poorly fitted or top-dose-only effect, or another doubt; inactive = no such curve, though single readings can be large or run the other way; cell line not stated here;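 note: phosphodiesterase inhibitor Ro 20-1724 added with compounds to block cAMP breakdown; potency is the fitted concentration of half-maximal effect; nearly all actives have a fitted effect of over 60% in size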
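Cells stably selected in G418 were plated at 2000/well, grown 16-24 hr, then given compounds in DMSO with the PDE inhibitor […] (300 uM solution added) for 30 min at 37C; cAMP was read by HTRF.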
MmCpn inh – blocks the Methanococcus maripaludis chaperonin Mm-Cpn; Potency, µM (titrated, usually from 76.9 µM), for inactives: at the top dose activity, negative = inhibition, usual class: inhibitors; hit rate 0.031% among 330,000; purified Mm-Cpn ATPase, ADP Transcreener TR-FRET; active = well fitted inhibition curve with a large enough effect; inconclusive = small, poorly fitted or top-dose-only effect; note: potency is the fitted concentration of half-maximal effect; % is set by controls: 0 for no effect and ±100 for the full control effect; nearly all actives have a fitted effect of over 80% in size
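Quantitative HTS used 25 nM Mm-CPN and 10 uM ATP in magnesium/KCl Tris buffer, pH 7.4, with 1 mM DTT. Hydrolysis ran 30 min at 37°C; ADP was read by HTRF.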
gsp antag – antagonizes gsp, the McCune-Albright syndrome mutation; gsp-mutant cells, cAMP HTRF, 30 min; Potency, µM (highest dose often 76.9 µM), without a hit: top-dose activity change, negative = inhibition, usual class: inhibitors; hit rate 0.4% among 340,000; AID 624288; calls by dose curve; cell line not stated here;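 note: intracellular cAMP measured with PDE inhibitor Ro 20-1724 present during compound exposure; potency is the fitted concentration of half-maximal effect; % is set by controls: 0 for no effect and ±100 for the full control effect; nearly all actives have a fitted effect of over 65% in size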
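HTRF cAMP read-out (cAMP-d2 plus anti-cAMP antibody-K in lysis buffer, 30 min RT). Before lysis, cells are exposed to compounds with […] for 30 min at 37C in DPBS containing Ca/Mg, BSA and Tween 20.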
* = called active by the depositor; ? = inconclusive; · = not tested or not shown; ! = not active in a repeat; [ ] = dose if it differs, or a comment. Hits are enriched below; roughly 1.2% of the tested compounds scored in any of these assays.

SMILES | uPA generation | TSHR antagonist | CCT chaperon mod | gsp agonist | MmCpn inh | gsp antag
Cc1cc2ccccc2n1CCNC(=O)c1ccccc1 | 7.6% | 10.1 | -0.7 | ? | 39.8µM* | -8.9%
CN1CCN(CCCNC(=O)c2ccc3c(Cl)c4c(nc3c2)CCCC4)CC1 | 11.2µM* | -6.2 | -2.0 | 5.2% | 4.9% | 2.2%
O=[N+]([O-])c1ccc(/C=N\NS(=O)(=O)c2ccc(F)cc2)o1 | 8.91µM* | 12.2 | -4.6 | -15.7% | -1.2% | 4.4%
CCCn1c(SCC(=O)Nc2nnc(C(C)C)s2)nc2c1c(=O)n(C)c(=O)n2C | · | -17.5 | -1.3 | ? | -0.3% | 8.1%
Cc1cc(C)cc(C(=O)NC(CC(N)=O)c2ccc(NCCN3CCOCC3)c([N+](=O)[O-])c2)c1 (centres undefined) | 4.4% | 29.3 | -1.5 | · | -4.6% | 5.4%
Cc1ccc(S(=O)(=O)Nc2nc3ccccc3nc2Nc2cccc(S(=O)(=O)N3CCCC3)c2)cc1 | -8.9% | -41.6 | 0.3 | ? | -8.5% | 31.6µM*
Cc1nc(C(=O)N2CCCC(N3CCN(c4ccccc4C)CC3)C2)cs1 (centres undefined) | 9.3% | -14.1 | -0.8 | -11.2% | 0.7% | 1.9%
CC(C)NS(=O)(=O)c1cc(F)ccc1CN1C(=O)c2cccnc2C1=O | 3.1% | 19.9 | 0.9 | 12.6µM* | -0.2% | -4.3%
Cc1cc2nc(-c3ccc[nH]c3=O)n(Cc3ccc(F)cc3)c2cc1C | -1.1% | -2.5 | 0.6 | ? | -6.9% | -5.4%
COCCNC(=O)c1cc(-c2ccccc2OC)on1 | 7.08µM* | -9.8 | -1.7 | 9.3% | 0.6% | 7.8%
O=C(Cn1ncc(Cl)c(Cl)c1=O)NC1CCCCC1 | 10µM* | 26.6 | -0.6 | ? | -2.1% | -12.1%
CCOC(=O)c1cc(NC(=O)c2ccc(Cl)cc2)c(=O)n2c1oc1ccc(Cl)cc12 | 7.7% | 3.7 | 0.0 | -3.8% | 1.4% | 9.3%
O=C(CSc1ccccc1Cl)c1ccco1 | -7.9% | -12.5 | 0.3 | 13.7% | -1.8% | -9.8%
CCOc1ccc(NC(=O)CN(C)C(=O)CCCNC(=O)c2ccc(Cl)cc2)cc1OCC | · | · | -3.0 | -19.3% | · | ·
CCOC(=O)c1ccc(Nc2cc(C)nc(-c3ccccc3)n2)cc1 | 5.01µM* | 17.6 | -0.2 | -10.0% | -4.5% | -15.7%
Cc1cccnc1NC(=O)c1cccc(S(=O)(=O)N2CCN(c3ccccc3)CC2)c1 | -7.3% | -1.2 | -1.6 | -1.4%[15.4 µM] | 0.9% | -4.5%
CC1(C)CC(=O)C2=C(C1)NC1=C(C(=O)c3ccccc31)C2c1ccccc1 (centres undefined) | -15.0% | -13.6 | -1.9 | ? | -3.2% | -22.3%
O=C(COc1ccccc1[N+](=O)[O-])c1ccccc1 | -3.7% | 26.1 | -0.3 | 6.3%[15.4 µM] | -0.6% | 0.4%
O=C(Cn1cnc2c(nnn2-c2ccc(F)cc2)c1=O)NCC1CCCO1 (centres undefined) | 0.7% | 50.0 | 1.8 | 10µM* | 1.9% | 8.1%
CC(=O)Nc1ccc(Br)c2ccccc12 | -0.5% | -2.5 | 0.3 | 28.2µM* | -20.3% | 11.7%
COc1cc(-c2noc(C)c2C#Cc2ccsc2)cc(OC)c1OC | 2µM* | 6.3 | -2.4 | 0.9% | 0.6% | 21.4%
CN(C)CCCN(C(=O)COc1ccc(Cl)cc1)c1nc2cc3c(cc2s1)OCO3 | 1.3% | -3.1 | -35.1* | 3.7% | 1.1% | -0.2%
COC(=O)C1=C(C(=O)OC)[C@]2([C@H]3CCCCN[C@@H](Cc4ccccc4)C(=O)N3Cc3ccccc3)C=C[C@H]1O2 | ? | -20.3 | -0.9 | -2.2% | -1.2% | -2.8%
Cc1ccc(S(=O)(=O)N2CCC(C(=O)N[C@@H](C)C(=O)NC3CCCCC3)CC2)cc1 | 1.1% | 7.8 | 0.0 | 4.5% | -1.0% | 15.9%
CCOC(=O)c1nnn(-c2nonc2N)c1CSc1ccccc1 | -1.1% | -11.3 | -0.3 | -32.7% | -0.8% | -5.3%
SMILES | uPA generation | TSHR antagonist | CCT chaperon mod | gsp agonist | MmCpn inh | gsp antag
O=C(CCS(=O)(=O)c1ccc2c(c1)NC(=O)CO2)NCCc1ccccc1 | 5.7% | 5.4 | 1.2 | -4.6% | 0.4% | 11.9%
Fc1ccc(-c2nnc3ccccn23)cc1 | 5.1% | 13.6 | 1.6 | -65.1% | 3.4% | -7.4%
CC1Oc2ccccc2C=C1/C=N/NC(=O)c1ccccc1 (centres undefined) | -14.2% | -4.9 | -45.2* | -1.2%[15.4 µM] | -1.8% | 0.7%
COc1ccc(Cl)cc1-c1n[nH]c(=S)o1 | -2.2% | 63.4 | -2.4 | 14.1µM* | ? | -1.2%
COc1nccnc1NS(=O)(=O)c1ccc(NC(=S)NC(=O)c2cccc(F)c2)cc1 | 2.4% | -7.7 | -63.4* | -3.1% | 1.5% | ?
O=C(Cn1nc(-c2ccccc2)ccc1=O)Nc1ccc(-n2cnnn2)cc1 | -5.1% | 14.9 | -4.2 | 2.6%[15.4 µM] | -1.6% | 44.7µM*
CN(C)S(=O)(=O)N1CCN(c2ccnc3cc(Cl)ccc23)CC1 | -7.1% | -120.2* | 3.4 | 18.2% | -2.5% | ?
CCCCCCCCC(=O)N/N=C(\C)c1ccco1 | 4.9% | -0.6 | 1.2 | -14.5% | 0.8% | 9.7%
CC1(C)CC(=O)C2=C(C1)NC1=C(C(=O)c3ccccc31)C2c1cc([N+](=O)[O-])ccc1O (centres undefined) | -3.2% | -4.1 | -7.1 | 14.1µM* | -2.4% | -11.6%
CC(C)c1ccc(N2C(=O)C3C4C=CC(CC4)C3C2=O)cc1 (centres undefined) | 2.7% | -3.4 | -0.3 | -26.7% | -0.8% | 9.0%
COc1ccccc1OCC(=O)NNC(=O)C1CCN(c2ncnc3sc(C)c(C)c23)CC1 | 15.8% | 5.2 | 0.0 | 27.5% | 1.1% | -23.9%
COc1ccc(OCCSc2n[nH]c(N)n2)cc1 | -10.6% | 21.6 | 0.8 | 3.5% | 0.5% | -7.0%
CC(=O)N1CCCc2cc(S(=O)(=O)N3CCCC(C(=O)N4CCN(c5ccccc5)CC4)C3)ccc21 (centres undefined) | -21.1% | 12.3 | -0.7 | -2.8% | 0.9% | 35.5µM*
COc1nccnc1NS(=O)(=O)c1ccc(NC(=S)NC(=O)c2ccc(F)cc2)cc1 | 1.1% | -4.2 | 2.1 | -2.1% | 0.4% | ?
O=C(CSc1nncn1-c1ccccc1)Nc1ccc(N2CCOCC2)cc1 | -6.2% | -8.3 | -1.4 | -7.7% | -3.2% | -2.8%
CCOc1cc(/C=N/Nc2nc(N3CCCCC3)nc(N3CCCCC3)n2)ccc1OC(=O)c1ccco1 | 12.6µM* | 10.3 | -0.5 | 10.8% | -0.3% | -5.7%
c1ccc(-c2cnc(-c3ccccn3)nn2)cc1 | 6.31µM* | · | 1.2 | · | · | 5.8%
COc1ccc(OCC(=O)N2CCN(c3nnc(-c4ccc(C)cc4)c4ccccc34)CC2)cc1 | -8.7% | -13.4 | -1.7 | -3.2%[15.4 µM] | -0.4% | 28.2µM*
COc1cccc(C2/C(=C(/O)c3ccc4c(c3)CC(C)O4)C(=O)C(=O)N2CCCn2ccnc2)c1 (centres undefined) | -1.1% | 22.4 | -1.0 | 12.6µM* | -2.0% | -7.4%
CCCN1C(=O)C(=O)c2cc(Cl)ccc21 | 5.62µM* | -6.2 | 1.5 | · | -1.0% | 12.3%
